# HCMV antiviral = inhibitors of human cytomegalovirus | HFF cells, HCMV-luciferase reporter, 72 h; active compounds read low | activity change, negative = inhibition, % at 57.5 µM | hit rate 4.5% among 410,000; in the data active means activity change below about -60%; inconclusive means no clear call, values can overlap the other calls; inactive means above about -39%
#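 Luciferase read-out from HCMV-luciferase-infected HFFs (MOI 1 PFU/cell) 72 h post infection at 37C; compounds added after 16 h cell attachment; activity normalized between buffer-only basal and Salinomycin (10uM) inhibitor controls.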
# MARV entry inh = Marburg virus entry inhibition; Marburg virus pseudotyped entry inhibition, cell reporter; Potency, µM (series often up to 37.8 µM), for the others: top-dose activity change, negative = inhibition, hits mostly inhibitors; hit rate 1.8% among 300,000; calls by dose curve; tested in HEK293 cells; further: potency means the concentration at half of the fitted maximal effect
# LASV entry inh = Lassa virus entry inhibition | hit rate 1.2% among 300,000 | Lassa virus pseudotype entry inhibition, cell reporter | AID 540256 | Potency, µM (highest dose often 37.9 µM), without a hit: at the highest dose activity change, negative = inhibition, hits mostly inhibitors; calls by dose curve; tested in HEK293 cells; further: potency means the concentration at half of the fitted maximal effect; nearly all actives have a fitted effect of over 50% in size
# HCV inh = HCV inhibition; Huh7.5.1 HCVcc-Cre infection, luciferase reporter, 44 h; Potency, µM (doses to about 41.8 µM), inactives show at the highest dose activity change, negative = inhibition, actives largely listed as inhibitors; hit rate 3.4% among 340,000; active means well fitted inhibition curve with a large enough effect; inconclusive means small, poorly fitted or top-dose-only effect, or another doubt; inactive means no such curve, though single readings can be large or run the other way; further: potency means the concentration at half of the fitted maximal effect
#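 Luciferase read-out (15 sec integration) after a 15 min room-temperature substrate step quantifies HCVcc-Cre infection. Cells, 1,000 per well, had compound added 4 h post-plating, then virus at ~0.5 moi, and were cultured 44 h.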
# FMDV inh = foot and mouth disease virus antiviral activity | Potency, µM (top dose mostly 57.9 µM), for the others: top-dose activity change, negative = inhibition, actives largely listed as inhibitors | FMDV antiviral cell-based qHTS | AID 1159524 | hit rate 1.2% among 410,000; calls by dose curve; tested in HEK293T cells; further: read-out not given here; potency means the concentration at half of the fitted maximal effect; nearly all actives have a fitted effect of over 45% in size
# * = called active by the depositor; ? = inconclusive; . = no result given; [ ] = remark or other dose. Rows were chosen to be rich in hits. Some 7.9% of all compounds tested hit in one or more screens of this group. On the % scale 0 is the no-effect control and ±100 the full control effect.
SMILES,HCMV antiviral,MARV entry inh,LASV entry inh,HCV inh,FMDV inh
C=CCc1cccc(CNc2cnc3ccccc3c2)c1O,-33,.,.,7.9µM*,-4%
Cc1ccc([C@@H]2C[C@H]3[C@@H](CN2S(=O)(=O)c2ccc(C)cc2)C(=O)C[C@@H](c2ccccc2)N3S(=O)(=O)c2ccc(C)cc2)cc1,-12,.,.,.,-11%
Cc1ccc(S(=O)(=O)N2CCCc3cc(NS(=O)(=O)c4ccc(F)c(C)c4)ccc32)cc1,-60*,.,-27%[46.1 µM],.,-40%
CCC1CN(C(=O)NCc2cccc(OC)c2)c2cc(Cl)ccc2O1 (stereo not drawn),-18,.,-16%[46.1 µM],5.6µM*,0%
COC(=O)[C@@H]1Cc2c([nH]c3ccccc23)C(C)(C)N1C(=O)CCl,-99*,7.1µM*,7.9µM*,1µM*,?
CN(c1ccc(OCC(=O)NCCc2ccccc2)cc1)S(=O)(=O)c1ccc(Cl)cc1,19,-20%,?,?,24%
Cc1ccccc1C(c1c(C)n(C)n(-c2ccccc2)c1=O)c1c(C)n(C)n(-c2ccccc2)c1=O,18,-14%[46.1 µM],19%[46.1 µM],.,?
CCCN(C(=O)Cn1nc(Cc2ccncc2)c2ccccc2c1=O)c1ccccc1C,-62*,?,?,.,2%
C=CCn1c(=O)c2ccccc2n2c(SCC(=O)Nc3sc(C)c(CC)c3C(=O)OCC)nnc12,9,?,?,?,-25%
CCOc1ccc(S(=O)(=O)Nc2cc3c(C(=O)OCc4ccccc4)c(C)oc3c3ccccc23)cc1,-84*,?,?,.,6%
COc1cc(C2c3cc4c(c(O)c3CC3COC(=O)C32)OCO4)cc(OC)c1OC (stereo not drawn),-83*,?,?,-19%,-22%
CCN1CCN(C(=O)C2CCN(c3nnc(C)c4c(C)n(-c5ccc(C)cc5)nc34)CC2)CC1,-24,.,.,8.9µM*,?
C[C@]12CC[C@H](O)C[C@H]1CC[C@@H]1[C@@H]2CC[C@]2(C)[C@@H](C3=CC(=O)OC3)CC[C@]12O,-97*,.,.,2µM*,-17%
Cn1c(SCC(=O)Nc2ccccc2)nnc1-c1ccccc1,-9,.,-1%[46.1 µM],.,29%
CC1=C[C@@H](COCc2ccccc2)O[C@@]2(C1)C(=O)Nc1cccc(Br)c12,.,9%[14.2 µM],?,.,.
O=C(Nc1nnc(-c2cccs2)s1)c1cccc(F)c1,17,?,?,5%,48%
Cc1ccccc1NC(=S)N(Cc1cccnc1)Cc1ccccc1Cl,-25,-14%[46.1 µM],1%,19%,-8%
CCN(C(=O)CSc1nccc(=O)[nH]1)C1CCCCC1,-3,.,.,0%,-15%
CCOc1ccc(CN2CCN(S(=O)(=O)c3ccc(NC(C)=O)cc3)CC2)cc1,-67*,2%[46.1 µM],?,?,?
COc1ccc(N2C(=O)NC3CC2(C)Oc2ccccc23)cc1OC (stereo not drawn),-62*,-22%,?,-18%,-12%
Cc1cccn2c(=O)c3cc(C(=O)NC4CCCCC4)c(=N)n(Cc4ccccc4)c3nc12,-61*,-16%[46.1 µM],?,6%,-21%
O=C(CSc1nnc(CNC(=O)c2ccco2)o1)Nc1ccccc1F,-40,5%[46.1 µM],26%[46.1 µM],8%,-15%
O=C(O)C1CCCC2CN3CCc4c([nH]c5ccccc45)C3C(O)C21 (stereo not drawn),-72*,25%[46.1 µM],1%[46.1 µM],-27%,13%
CNC(=O)Oc1cccc(-c2cn3cc(Cl)ccc3n2)c1,?,2.8µM*,?,?,-90%
CN1CCN(S(=O)(=O)c2ccc(NC(=O)c3ccccc3Cl)cc2)CC1,49,8%[46.1 µM],28%[46.1 µM],13%,3%
SMILES,HCMV antiviral,MARV entry inh,LASV entry inh,HCV inh,FMDV inh
CN1CCN(C(CNC(=O)c2ccc(F)cc2)c2ccc3c(c2)OCO3)CC1 (stereo not drawn),-9,.,2%[46.1 µM],.,-9%
COc1ccc(-n2nc3c(c2NC(=O)C(C)Oc2ccccc2)CS(=O)C3)cc1 (stereo not drawn),-13,15%,2%,.,-16%
CCOc1ccc(NC(=O)Cn2c(=O)n(CCCCC(=O)NCc3ccc4c(c3)OCO4)c(=O)c3ccccc32)cc1,-76*,-12%[46.1 µM],?,.,?
Cc1ccc(-n2c(-c3ccccc3)c[n+]3c2CCC3)cc1,-95*,?,?,-29%,?
CCOc1ccc(NCc2cccn2-c2nnc(N3CCC(C(=O)NCc4ccc(C)cc4)CC3)s2)cc1,-76*,?,.,.,?
Oc1ccc(NC(=S)Nc2ccccc2)cc1,?,?,7%,-4%,17%
COc1cc(C2c3c(-c4ccccc4O)n[nH]c3C(=O)N2Cc2ccco2)cc(OC)c1OC (stereo not drawn),-4,.,.,-8%,-12%
O=C(OCc1cc([N+](=O)[O-])cc2c1OCOC2)c1cccnc1SC(F)F,5,-1%,1%,1µM*,-16%

# Compound activity as filed in PubChem.
